A number with no mark means an inactive call. Records with an inconclusive call do not appear. The source made the active and inactive calls. The call rests on the fitted dose curve; in most records, active means well fitted curve in the direction sought with a large enough effect in the repeat runs; inconclusive means weak or mixed curves; inactive means no such curve, though single readings can be large; an effect the other way counts as inactive or inconclusive.

Test [1] can be described thus: qHTS RealTime-Glo MT Cell Viability Assay in HepG2 cells - 24 hour (AID 1224867). Further: nearly all actives have a fitted effect of over 50% in size. In short, it runs like this:
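HepG2 suspension premixed with RealTime-Glo reagents is plated at 600 cells per well and left 5 h at 37 C/5% CO2. Compounds in DMSO then go in, and bioluminescence reflecting viable cell number is recorded over 40 h.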
(Quantitative high-throughput screening tests each substance at several concentrations.)

A short description of test [2]: qHTS RealTime-Glo MT Cell Viability Assay in HEK293 cells - 32 hour (AID 1224868). Further: nearly all actives have a fitted effect of over 50% in size. Further: potency means the concentration at half of the fitted maximal effect. In short, it runs like this: (§1)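 Reads taken at 0, 8, 16, 24, 32 and 40 h from the same wells. HEK293 cells (600/well) carried RealTime-Glo reagents from seeding, with compound added after a 5 h settle at 37 C.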
Test [3] is described as follows: A CellTox Green Cytotoxicity Assay to monitor cytotoxicity in HEK293 cells - 0 hour (AID 1224869). Further: nearly all actives have a fitted effect of over 50% in size. In a few lines: (§2)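 Each value comes from one timepoint of a single continuous run in which HEK293 cells with CellTox Green were exposed to compound for up to 40 h at 37 C, dye fluorescence rising with cell death.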
Test [4] is described as follows: A CellTox Green Cytotoxicity Assay to monitor cytotoxicity in HEK293 cells - 40 hour (AID 1224871). Further: nearly all actives have a fitted effect of over 45% in size. In a few lines: as §2
The nature of test [5]: qHTS RealTime-Glo MT Cell Viability Assay in HepG2 cells - 8 hour (AID 1224873). Further: nearly all actives have a fitted effect of over 55% in size. In a few lines:
(§3)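 HepG2 cells (600/well) mixed with RealTime-Glo MT reagent, settled 5 h at 37 C/5% CO2 before compound addition. Nonlytic NanoLuc luminescence from viable-cell prosubstrate reduction read repeatedly during 40 h treatment at 37 C.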

Test [6] can be described thus: qHTS RealTime-Glo MT Cell Viability Assay in HEK293 cells - 40 hour (AID 1224874). Further: nearly all actives have a fitted effect of over 50% in size. Further: potency means the concentration at half of the fitted maximal effect. Particulars: RealTime-Glo luminescence; max response: stronger effect = lower value. In short, it runs like this:
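qHTS format; HEK293 cells with NanoLuc/prosubstrate reagent, 37 C/5% CO2 for 5 h pre-dosing; compounds 23 nL in DMSO; luminescence at each time point reflects viable cells.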

Test [7] can be described thus: A CellTox Green Cytotoxicity Assay to monitor cytotoxicity in HEK293 cells - 24 hour (AID 1224875). Further: series mostly up to about 77 µM; nearly all actives have a fitted effect of over 45% in size. In a few lines: as §2
Test [8] is described as follows: A CellTox Green Cytotoxicity Assay to monitor cytotoxicity in HepG2 cells - 16 hour (AID 1224876). Further: nearly all actives have a fitted effect of over 45% in size. In a few lines:
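Continuous culture of HepG2 cells with a membrane-impermeant DNA dye; rising fluorescence marks dead cells. Compound exposure lasted up to 40 h at 37 C, with reads every 8 h from 0 h.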

A short description of test [9]: qHTS RealTime-Glo MT Cell Viability Assay in HEK293 cells - 16 hour (AID 1224872). In a few lines:
as §1

Test [10] in a line: qHTS RealTime-Glo MT Cell Viability Assay in HepG2 cells - 40 hour (AID 1224870). Further: nearly all actives have a fitted effect of over 50% in size. In a few lines:
as §3
On the % scale 0 is the no-effect control and ±100 the full control effect.

For the compound `C[C@@H](O)C(=O)O`, the compound was called inactive in test [1] and in [5]. Further, the Potency result in test [2], in [3], in [4], in test [7] and in [8] was “inactive” each time. Further, the max response in test [6] is 3.5%.
For `CC(O)COC(C)(C)C` (centres undefined), the compound was classed as inactive in test [1] and in test [5]. The Potency result in test [2], in [3], in test [4], in test [9], in test [7] and in test [8] was “inactive” throughout. Moreover, in [6], the max response was 7.99%.
For `COC(=O)/C=C\C(=O)O`, the outcome in [1], in test [10] and in test [5] was inactive. Further, the Potency entry in test [2], in test [3], in test [9] and in test [8] was “inactive” each time. Besides, the max response in [6] is 0.0191%.
Turning to `CC(C)OC(=O)CCC(=O)OC(C)C`, the call in test [1], in test [10] and in test [5] was inactive. Besides, the Potency result in test [2], in [3], in test [9], in test [7] and in test [8] was “inactive” throughout. Also, in test [6], the max response was 8.19%.
Regarding `COc1cc2c(cc1OC)C(=O)C(CC1CCN(Cc3ccccc3)CC1)C2` (centres undefined), the outcome in test [1], in test [10] and in test [5] was inactive. Besides, the Potency in test [2] is 21.3 µM (active); in test [6], 23.9 µM (active). Further, the Potency entry in [4], in test [7] and in [8] was “inactive” in each case.
For the compound `Cc1ccccc1C(N)=O`, the outcome in test [1], in test [10] and in test [5] was inactive. Moreover, the Potency entry in test [3], in test [4], in test [9], in test [7] and in test [8] was “inactive” throughout. Besides, in test [6], the max response was 3%.
Regarding `COc1cc2c(cc1OC)CN(C(=O)[C@H](C)N[C@@H](CCc1ccccc1)C(=O)O)[C@H](C(=O)O)C2`, the result in test [1], in [10] and in test [5] was inactive. The Potency entry in test [2], in test [9], in test [7] and in test [8] was “inactive” each time. The max response in test [6] is 2.78%.
For the compound `CCCC(CC)c1ccccc1` (centres undefined), the compound was called inactive in test [1] and in test [5]. Also, the Potency entry in test [2], in [4], in [9] and in [8] was “inactive” each time. Also, the max response in test [6] was 11.4%.
Regarding `CC1(C)Cc2cccc(N)c2O1`, the compound was classed as inactive in test [1], in [10] and in [5]. Moreover, the Potency entry in test [3], in test [4], in test [9], in test [7] and in test [8] was “inactive” each time. Besides, the max response in test [6] was 1.5%.
On to `CCCCCCC1(C)CCC(=O)O1` (centres undefined), for which the call in [1], in test [10] and in [5] was inactive. For the same compound, the Potency result in test [2], in [9], in test [7] and in [8] was “inactive” in each case. In addition, in [6], the max response was 3.32%.
For the compound `C=Cc1ccc(C(C)(C)C)cc1`, the result in [1], in [10] and in test [5] was inactive. For the same compound, the Potency entry in [2], in test [9], in test [7] and in test [8] was “inactive” in each case. The max response in test [6] was -0.639%.
As to `C[C@H]1[C@@H](c2ccccc2)NC(=O)N1C`, the outcome in test [1], in test [10] and in [5] was inactive. Besides, the Potency entry in [3], in test [4], in [9], in test [7] and in test [8] was “inactive” in each case. For the same compound, the max response in test [6] was -8.69%.
Consider `CC1(C)Oc2ccc(C#N)cc2[C@@H](N2CCCC2=O)[C@@H]1O`, for which the outcome in test [1], in [10] and in [5] was inactive. In addition, the Potency result in test [2], in test [9], in test [7] and in [8] was “inactive” each time. For the same compound, the max response in test [6] is 2.51%.
Take `Cc1cccc(Cl)c1`: the result in [1], in [10] and in test [5] was inactive. In addition, the Potency result in [2], in [4], in test [9] and in test [8] was “inactive” in each case. Further, the max response in [6] was 0.996%.
As for `OCC1CCC(CO)CC1` (centres undefined), the result in test [1], in test [10] and in test [5] was inactive. The Potency result in [2], in [9], in [7] and in test [8] was “inactive” throughout. In addition, in test [6], the max response is 6.03%.
Regarding `CC1(C)O[C@H]2CC(=O)OC[C@]23[C@H]2CC[C@@]4(C)[C@H](c5ccoc5)OC(=O)[C@H]5O[C@]54[C@]2(C)C(=O)C[C@@H]13`, the result in test [1] and in test [5] was inactive. The Potency entry in [2], in test [4], in [9], in [7] and in test [8] was “inactive” each time. Also, the max response in [6] was 3.36%.
On to `COc1cc(/C=C/C(N)=O)cc(OC)c1OC`, for which the result in test [1], in [10] and in test [5] was inactive. The Potency entry in test [2], in [4], in [9] and in [8] was “inactive” throughout. The max response in test [6] is -21.8%.
As for `COC(=O)CCCCC(CCSS/C(CCO)=C(\C)N(C=O)Cc1cnc(C)nc1N)SC(C)=O` (centres undefined), the outcome in test [1], in test [10] and in [5] was inactive. The Potency entry in [3], in test [4], in test [9], in [7] and in test [8] was “inactive” each time. For the same compound, the max response in [6] was 3.28%.
Consider `CC(C)COC(=O)c1ccccc1`, for which the result in test [1], in [10] and in test [5] was inactive. Further, the Potency result in test [3], in [4], in test [9], in [7] and in test [8] was “inactive” in each case. Further, the max response in [6] was 2.33%.
Regarding `CC(=O)CC(=O)Nc1ccc(C)cc1C`, the call in test [1], in test [10] and in test [5] was inactive. Besides, the Potency result in test [3], in [4], in [9], in [7] and in test [8] was “inactive” each time. Further, the max response in test [6] was -1.23%.
In the case of `O=C1CCCCO1`, the outcome in [1], in test [10] and in [5] was inactive. Besides, the Potency result in [3], in test [4], in test [9] and in [8] was “inactive” in each case. In test [6], the max response is 1.35%.
On to `CC(C)(C)NC[C@H](O)COc1cccc2c1CCCC2=O`, for which the outcome in test [1], in [10] and in test [5] was inactive. Further, the Potency entry in test [2], in test [9] and in [8] was “inactive” throughout. In addition, the max response in test [6] was -12%.
With `c1ccc2cnccc2c1`, the outcome in test [1], in test [10] and in test [5] was inactive. For the same compound, the Potency result in [3], in test [4], in test [9], in [7] and in test [8] was “inactive” each time. For the same compound, the max response in test [6] is 9.26%.
On to `OC1OCCOC1O` (centres undefined), for which the compound was called inactive in test [1] and in [5]. Also, the Potency entry in test [2], in test [4], in test [9], in test [7] and in [8] was “inactive” in each case. The max response in test [6] was 9.9%.

The values are drawn from PubChem BioAssay (Tox21).
